In all, about 2,100 compounds went through this assay and about 650 (31%) were called active. About 16% were inconclusive and are not listed. Some of the results follow. Values without a mark were called inactive. Calls follow the shape of the dose curve; as a rule, active = well fitted inhibition curve with a large enough effect; inconclusive = small, poorly fitted or top-dose-only effect; inactive = flat fitted curve, though single readings scatter.
Potency is read from the fitted curve at half-maximal effect.

A short description of this experiment: qHTS for inhibitors of Vif-A3G interactions: Cherry picks. Also: nearly all actives have a fitted effect of over 80% in size. As to activity, negative = fluorescence increase: % of control where 0% means no effect. The conditions noted are these: HeLa A3G-eYFP + Vif (tagged APOBEC3G with the HIV-1 protein that degrades it), 24 h; Potency: eYFP fluorescence increase; series mostly up to 36.9 µM; activity, negative = fluorescence increase: at the top concentration. An excerpt: The recent discovery and characterization of host restriction factors, which provide a potent defense to invading retroviruses, has provided new targets for antiviral drug development. APOBEC3G (A3G) and APOBEC3F (A3F) are potent cytidine deaminases that block HIV-1 replication; HIV-1 expresses the Vif protein, which counteracts A3G and A3F by binding to them and inducing their proteasomal degradation. The Vif-A3G and Vif-A3F interactions provide two potential targets for development of small molecules which can interfere with the ability of Vif to degrade A3G or A3F. […] To identify inhibitors that can interfere with Vif mediated degradation of A3G and A3F, we have developed Hela cell lines that stably express A3G or A3F tagged with eYFP at the C-terminal end (A3G-eYFP or A3F-eYFP, respectively) and Vif. In the absence of an inhibitor, Vif induces degradation of A3G-eYFP and A3F-eYFP, and the cells are not fluorescent. In the presence of an inhibitor, it is expected that Vif will be unable to degrade A3G-eYFP and/or A3F-eYFP, resulting in an increase in yellow fluorescence. In this assay, Vif A3G was screened against the cherry picks ordered from the MLSMR. NIH Chemical Genomics Center [NCGC] NIH Molecular Libraries Probe Centers Network [MLPCN] MLPCN Grant: MH093245 Assay Submitter (PI): Vinay Pathak, National Cancer Institute
A3G-Vif cells were harvested from T225 flask and resuspended in phenol free OPTI-MEM medium with 5% FBS. Then 5 uL of 140,000 cells/mL resuspended cells was dispensed into each well of low base Aurora COC 1,536-well plates (black walled, clear bottom) using a Multidrop Combi dispenser. After overnight culture at 37 deg C with 5% CO2, a total of 23 nL of compounds at 5 selected concentrations from the NPC or positive control (2 mM stock of MG132) in DMSO was transferred to each well of the assay plate using a pintool (Kalypsys, San Diego, CA), and the plates were further incubated at 37 deg C with 5% CO2 for 24 hours. After that, the plates were measured on Acumen Explorer (TTP Lab Tech). The fluorescence was detected by 488 nm/Ex and […].
As for `O=Cc1s/c(=N\S(=O)(=O)c2ccccc2)n(CCCCl)c1Cl`, the “activity, negative = fluorescence increase” value is -29.7% [at 46.1 µM].

On to `CCOC(=O)c1ccc(NC(=S)NC(=O)C2CCCC2)cc1`, for which the “activity, negative = fluorescence increase” value is 13.5% [at 46.1 µM].

For the molecule `COc1cc(C(=O)NCC(=O)N2CCN(S(=O)(=O)c3cc(C)ccc3C)CC2)cc(OC)c1OC`, the “activity, negative = fluorescence increase” value was -8.03%.

For `CCN(CC(=O)NCc1ccc(F)cc1)C(=O)/C=C/c1ccc(OC)c(S(=O)(=O)NC(C)C)c1`, the “activity, negative = fluorescence increase” value was -20.2%.

For the molecule `COC(=O)c1nnn(-c2nonc2N)c1CN1CCc2ccccc21`, the “activity, negative = fluorescence increase” value is 0.0341%.

As for `Cc1ccc(/C=N/NC(=O)CCCOc2ccc(Cl)cc2Cl)cc1`, the “activity, negative = fluorescence increase” value was 5.73%.

As for `CN1C2CCC1/C(=C/c1cccn1C)C(=O)/C2=C\c1cccn1C`, the Potency is 18.4 µM (active).

`COC(=O)c1sccc1NC(=S)Nc1cc(C)cc(C)c1`: the “activity, negative = fluorescence increase” value was 7.51% [at 46.1 µM].

For `CCOC(=O)Cn1c(=O)c(-c2cc(Br)ccc2N)nc2ccccc21`, the Potency is 11.6 µM (active).

`Cn1nnnc1SCc1nc2scc(-c3ccc(Cl)cc3)c2c(=O)[nH]1`: the “activity, negative = fluorescence increase” value is -22.9% [at 46.1 µM].

With `CCN(CC)c1ccc(NC(=O)CSc2nc(C3CC3)nc3ccccc23)cc1C`, the “activity, negative = fluorescence increase” value is -9.93%.

As to `CCOC(=O)/C(C#N)=C\C=C1C=CN(C)C=C1`, the Potency was 8.2 µM (active).

With `c1ccc2[nH]c(NN=C3CCCCCC3)nc2c1`, the “activity, negative = fluorescence increase” value was -1.53% [at 46.1 µM].

For `COc1ccc(C(=O)NC2CCCc3ccccc32)cc1[N+](=O)[O-]` (centres undefined), the “activity, negative = fluorescence increase” value is 1.3%.

As for `Cn1cccc1/C=C1\SC(=Nc2ccccc2)NC1=O`, the “activity, negative = fluorescence increase” value was -0.492%.

Consider `COCCOC(=O)c1[nH]c2c(c1C)C(=O)CC(c1ccccc1)C2` (centres undefined), for which the “activity, negative = fluorescence increase” value is -17%.

Turning to `COc1ccccc1Nc1nnc(SCC2CCCCO2)s1` (centres undefined), the “activity, negative = fluorescence increase” value is -0.68%.

As to `CC1(C(=O)NCc2ccccc2)Cc2c(-c3cccc(C(N)=O)c3)ccnc2O1` (centres undefined), the “activity, negative = fluorescence increase” value is -25.2%.

On to `CC(=O)c1cccc(-c2ccnc3c2CC(C(=O)NCC2CCOCC2)O3)c1` (centres undefined), for which the “activity, negative = fluorescence increase” value was -5.46%.

`COc1cc(OC)c(C2Nc3cccc4cccc(c34)N2)c(OC)c1`: the “activity, negative = fluorescence increase” value is 6.18% [at 46.1 µM].

For the molecule `CCOC(=O)N1CCN(C(=O)c2[nH]c(C(F)(F)F)nc2-c2ccccc2)CC1`, the “activity, negative = fluorescence increase” value was -3.99%.

Turning to `CCN1CCc2c(sc(NC(=O)c3ccc(S(=O)(=O)N(CC)c4ccccc4)cc3)c2C(N)=O)C1`, the Potency is 17.7 µM (active).

As for `COc1ccc(CN2C(=O)C(C)Nc3ncnc(N4CCc5ccccc5C4)c32)cc1` (centres undefined), the “activity, negative = fluorescence increase” value was 0.817%.

As to `Cc1ccc(/C=N/NC(=O)C2COc3ccccc3O2)s1` (centres undefined), the “activity, negative = fluorescence increase” value is -6.59%.

In the case of `CC(C)CC(=O)NC(=S)N(Cc1ccccc1)Cc1ccccc1`, the “activity, negative = fluorescence increase” value is 6.36% [at 46.1 µM].

As to `COc1ccc(NC(=O)c2sc3nc4c(cc3c2N)CN(Cc2ccccc2)CC4)c(OC)c1`, the Potency is 18.4 µM (active).

Consider `Cc1noc(C)c1COc1cccc(C(=O)OCC(=O)N2CC(=O)Nc3ccccc32)c1`, for which the “activity, negative = fluorescence increase” value is -5.26%.

With `COc1ccc(N2CC(C(=O)N/N=C/c3ccc(C)cc3)CC2=O)cc1` (centres undefined), the “activity, negative = fluorescence increase” value was -12.6%.

As for `CN1C2=CC=CC=CC2=[N+](C)C12C([N+](=O)[O-])=CC(=[N+]([O-])[O-])C=C2[N+](=O)[O-]` (centres undefined), the “activity, negative = fluorescence increase” value was -22.7%.

Turning to `C=C(C(=O)c1ccccc1)C(NC(C)(C)C)c1ccccc1` (centres undefined), the “activity, negative = fluorescence increase” value is 4.2%.

`O=c1oc2cc(O)ccc2cc1-c1nc(-c2ccc(Cl)c(Cl)c2)cs1`: the Potency was 1.84 µM (active).

As for `CN(C)c1ccc(/C=C/c2ccnc3c(Cl)ccc(Cl)c23)cc1`, the Potency was 9.2 µM (active).

As for `CN1C(=O)/C(=C\c2ccc(N(C)C)cc2)OC1=S`, the Potency is 4.98 µM (active).

With `COc1ccccc1Nc1c2c(nc3ccc(NC(=O)c4ccc(N(C)C)cc4)cc13)CCCC2`, the “activity, negative = fluorescence increase” value is -3.16% [at 46.1 µM].

Regarding `N#C/C(=C\c1ccc(N2CCOCC2)o1)C(=O)NCCc1ccccc1`, the Potency is 23.1 µM (active).

Turning to `COc1ccccc1N1N=C(c2ccc([N+](=O)[O-])cc2)CC1c1ccccc1` (centres undefined), the Potency is 1.4 µM (active).

For the molecule `CN(C)c1ccc(/C=C2/C[N+](C)(C)C/C(=C/c3ccc(N(C)C)cc3)C2=O)cc1`, the Potency was 9.2 µM (active).

With `O=[N+]([O-])c1cc(O)c2ncccc2c1`, the “activity, negative = fluorescence increase” value is -0.625%.

In the case of `Cc1ccc2c(c1)sc(-c1ccc(N(C)C)cc1)[n+]2C`, the Potency was 20.6 µM (active).

Take `O=C(COC(=O)c1ccc(NS(=O)(=O)c2cccs2)cc1)NCc1ccco1`: the “activity, negative = fluorescence increase” value is -2.14%.

As for `CSCC[C@H](NC(=O)[C@H](Cc1ccccc1)n1c(=O)[nH]c2ccccc2c1=O)C(=O)N1CCC[C@@H]1C(=O)O`, the “activity, negative = fluorescence increase” value is -4.21%.

`CC1(C(=O)NCc2ccco2)Cc2c(-c3cccc(C(N)=O)c3)ccnc2O1` (centres undefined): the “activity, negative = fluorescence increase” value is -3.61%.

With `N#C/C(=C/c1ccc(N2CCOCC2)o1)c1ccc(Cl)cc1`, the Potency is 1.46 µM (active).

On to `COc1ccc(N=Cc2c(O)n(-c3cccc(C)n3)c(=O)c3ccccc23)c(OC)c1`, for which the Potency was 13 µM (active).

With `CCCC(=O)NC(c1ccc(OC)cc1)c1c(O)ccc2ccccc12` (centres undefined), the “activity, negative = fluorescence increase” value is -6.1%.

As to `COc1cccc(C2=CC(c3ccccc3)n3nnnc3N2)c1` (centres undefined), the “activity, negative = fluorescence increase” value is -0.672%.

`COc1ccccc1OCC(=O)NNC(=O)Nc1ccc(Cl)cc1`: the “activity, negative = fluorescence increase” value is -5.61%.

`C(=Cc1c[nH]c2ccccc12)c1ccc2ccccc2n1`: the Potency is 20.6 µM (active).

As for `CC(OC(=O)/C(C#N)=C/c1ccc(N(C)C)cc1)C(=O)N(C)Cc1ccccc1` (centres undefined), the Potency is 18.4 µM (active).

The record behind these values is PubChem BioAssay AID651812 (National Center for Advancing Translational Sciences (NCATS), 2012).
